Many of the other results were omitted from the sample, so hits are more common in it than they were.
TbREL1 primary – TbREL1 inhibition, primary screen | TbREL1 RNA ligation, FRET fluorescence | inhibition, % at 9.66 µM | hit rate 0.49% among 89,000 | AID 1117264;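 active means inhibition above the mean inhibition across all screened compounds plus 3 SD, cut at about 11% in these data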;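 further: 0% = plate median of test wells and 100% = NSC42067 control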
Target sequence (P86926 whole entry, looked up): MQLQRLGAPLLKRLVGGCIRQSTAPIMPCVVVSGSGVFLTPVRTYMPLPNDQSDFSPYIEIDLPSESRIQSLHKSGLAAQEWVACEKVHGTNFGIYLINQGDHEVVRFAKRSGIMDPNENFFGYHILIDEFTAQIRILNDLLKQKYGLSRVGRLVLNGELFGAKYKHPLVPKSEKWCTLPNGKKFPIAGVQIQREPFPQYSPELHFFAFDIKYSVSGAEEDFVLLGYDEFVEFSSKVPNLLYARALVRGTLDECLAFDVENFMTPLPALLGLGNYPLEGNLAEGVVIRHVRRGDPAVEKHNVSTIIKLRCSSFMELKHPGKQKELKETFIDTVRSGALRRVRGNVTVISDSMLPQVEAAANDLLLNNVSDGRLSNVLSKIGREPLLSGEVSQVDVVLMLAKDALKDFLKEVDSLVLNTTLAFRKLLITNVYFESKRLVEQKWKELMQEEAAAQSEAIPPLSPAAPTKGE
TbREL1 confirm – TbREL1 inhibition, confirmation. hit rate 37% among 390. shares compounds with TbREL1 primary. inhibition, % at 9.66 µM. TbREL1 RNA ligation, FRET fluorescence;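 active means mean inhibition across replicates above a set limit taken from the earlier primary screen, cut at about 11% in these data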;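 further: 0% = REL1 with substrate and DMSO and 100% = REL1 plus control inhibitor NSC42067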
* = called active by the depositor.

SMILES	TbREL1 primary	others
O=C(Cc1ccccc1)NCCN1CCCC1	0
COC(=O)[C@H]1C[C@]2(C(C=C(C)C)S(=O)(=O)c3ccccc3)c3ccccc3N[C@H]2N1 (some centres not stated)	-1
CCC(=O)N1CCc2cc(Br)c(S(=O)(=O)NC3CCN(Cc4ccccc4)CC3)cc21	-2
C=Cc1ccc(C(=O)N2CCC(n3nnc4ncccc43)CC2)cc1	1
CCCC(=O)Nc1nnc(SCC)s1	3
O=C(NCCc1ccccc1)O[C@H]1CC[C@@]23CCCN2C(=O)CCC[C@H]3C1	-5
COc1ccc(-c2c(O)c(C#N)c(-c3ccccc3)n(-c3ccc(OC)cc3)c2=O)cc1	-4
O=C(CSc1nnc(-c2cccnc2)n1-c1ccccc1)Nc1ccc2c(c1)OCCO2	0
Nc1[nH]c(C(=O)c2ccccc2)c(-c2ccc(Br)cc2)c1C(=O)N1CCN(CCO)CC1	-2
COc1cc2c(cc1NC(=O)CSc1nnc(-c3cccc(Cl)c3)n1-c1ccccc1)oc1ccccc12	-3
O=[N+]([O-])c1ccccc1S(=O)(=O)N1CCN(C2CCCC2)CC1	11*	TbREL1 confirm=4
COC(=O)C1=C(C)N(C)C(=NCc2ccccc2C(F)(F)F)NC1c1ccc(Cl)cc1 (configuration not stated)	13*	TbREL1 confirm=7
O=C1CN(C(=O)C2CCCCC2)C=CN1CCc1ccccc1Br	2
Cc1cccc(C)c1N1C(=O)CC(N2CCN(S(=O)(=O)c3ccccc3F)CC2)C1=O (configuration not stated)	3
COCCNCCOCCOc1ccc(Cl)c(C)c1	6
CCC(C)NC(=O)CNS(=O)(=O)c1ccc(C)cc1 (configuration not stated)	0
O=C(Nc1ccc(F)cc1F)c1cc(-c2ccc(Cl)cc2)nc2ccccc12	0
CC(C)N1CCc2c(sc(NC(=O)C(F)(F)F)c2-c2nc3ccccc3s2)C1	2
CCOC(=O)c1oc2cccc(O)c2c1C	1
CN(Cc1ccccc1)C(=O)OCc1cn(Cc2cccc(C(F)(F)F)c2)nn1	-1
Cc1cc(=O)n(-c2ccc(C(=O)O)cc2)[nH]1	0
Nc1ccc2cc3ccc(N)cc3nc2c1	31*	TbREL1 confirm=-38
Cc1cc(NS(=O)(=O)c2ccc(NC(=O)CSc3nnc(-c4ccncc4)n3-c3ccccc3)cc2)nc(C)n1	-7
CC(C)c1cc(C(C)C)c(S(=O)(=O)N2CCC(C(=O)NCc3cccs3)CC2)c(C(C)C)c1	0
CC(C)C[C@H]1CNC(=S)N1CC1CCCN1C[C@H](CC(C)C)N1C[C@H](Cc2ccccc2)N(CC2CCCCCC2)C1=S (some centres not stated)	-4
SMILES	TbREL1 primary	others
CCCNC(=O)C/C(C)=N/NC(=O)C(=O)Nc1ccccn1	2
C[C@H]1[C@H](NC(=O)c2ccc(C(C)(C)C)cc2)CC[C@@]23CCCN2C(=O)CCC[C@@H]13	-4
CCC[C@H]1[C@@H](OC(=O)NCc2ccc(Cl)c(Cl)c2)CC[C@@]23CCCN2C(=O)CCC[C@@H]13	13*	TbREL1 confirm=0
CS(=O)(=O)c1ccc(C(=O)Nc2nc(-c3ccco3)c(-c3ccco3)s2)cc1	82*	TbREL1 confirm=6
Clc1ccc(CN=C(Nc2ccccc2)NC2CCCCC2)cc1	13*	TbREL1 confirm=15*
O=C(N1CCC(C(O)(c2ccccc2)c2ccccc2)CC1)n1ncc(C(O)(c2ccccc2)c2ccccc2)n1	-3
C=CC[C@@H](Cc1ccc(F)cc1)C(=O)OC[C@@H]1CCCN1C(=O)[C@@H](CC=C)CC(=O)N(CCO)Cc1ccccc1	-2
COc1ccc2c(c1)C[C@@H](CON1C(C)(C)CCCC1(C)C)N2S(=O)(=O)c1ccc(C)cc1	-6
O=C(NCc1ccccc1)O[C@@H]1CC[C@@]23CCCN2C(=O)CCC[C@H]3C1	-5
O=c1c(OC2OC(CO)C(O)C(O)C2O)c(-c2ccc(O)c(O)c2)oc2cc(O)cc(O)c12 (configuration not stated)	92*
CN(C)CCOCCOc1ccccc1-c1ccccc1	15*	TbREL1 confirm=6
O=C(CNS(=O)(=O)c1ccccc1)N1CCN(c2ccccn2)CC1	6
Cc1oc2c(c1C(=O)c1ccccc1)C(=O)C(=O)c1ccccc1-2	29*	TbREL1 confirm=66*
CCN=C1NC(c2ccccc2C(F)(F)F)C(C(=O)OC)=C(C)N1C (configuration not stated)	-3
Cc1ccccc1NC(=O)[C@@H]1CC(=O)O[C@@H]1c1ccccc1	1
Cc1nc(=O)c(-c2ccccc2)c(C)n1-c1ccc(C(=O)O)cc1	-2
CCN(CC)c1ccc(NC(=O)CSc2nc3ccccc3c(=O)n2-c2ccc(C)cc2)cc1	-3
CC(C)c1nnc(NC(=O)CCC(=O)NCc2ccc3c(c2)OCO3)s1	18*	TbREL1 confirm=4
CCOC(=O)C(Cc1ccccc1)P(=O)(OCC)OCC (configuration not stated)	-2
COCCSc1nnc(-c2cccnc2)n1Cc1ccccc1	-2
O=S(=O)(N[C@H]1CCCC[C@@H]1N1CCOCC1)c1ccc(Cl)cc1	-4
CSCCCNC(=O)c1cn(C(C)c2ccccc2)nn1 (configuration not stated)	-4
O=C(CSc1ncnc2scc(-c3ccc(Cl)cc3)c12)Nc1ccccc1-c1ccccc1	5
O=C(Nc1ccc(Br)cc1)OC1CC2CC1[C@H]1CCCCN1C2 (some centres not stated)	1
O=C1N/C(=N/N=C/c2ccco2)SC1Cc1ccccc1 (configuration not stated)	11*	TbREL1 confirm=4
SMILES	TbREL1 primary	others
CCC(=O)Nc1ccc(C(=O)NNC(=O)c2ccccc2)cc1	6
Cc1ccccc1N1CCN(C2=Nc3ccccc3Sc3ccccc32)CC1	-2
O=C(CCCCCN1C(=O)C2C3C=CC(C3)C2C1=O)N1CCN(c2ncccn2)CC1 (configuration not stated)	-5
C=CCc1ccc(OCCOCCOc2ccccc2[N+](=O)[O-])c(OC)c1	-1
Cc1cccc(C(=O)Oc2ccc(/C=N/NC(=O)c3ccc(O)cc3)cc2)c1	-4
COC(=O)[C@]12C[C@H](CC(=O)NCC34CC5CC(CC(C5)C3)C4)C(=O)N(Cc3cccc4ccccc34)C1=C[C@H](C(C)C)O[C@@H]2C1CC1	5
C[C@@H](NC(=O)Cn1cnc2c(OCc3ccccc3)ncnc21)c1cccc2ccccc12	-4
O=C(Nc1nc2ccccc2s1)c1ccc(F)cc1	15*	TbREL1 confirm=7
C=CCc1ccc(OCCCNCc2ccccc2)c(OC)c1	12*	TbREL1 confirm=10
Nc1cccc(S(=O)(=O)c2cccc(N)c2)c1	2
CC(=O)NC(Cc1ccccc1)P(=O)(O)O (configuration not stated)	0
CCCCc1ccc2nc(NC(=O)c3cccs3)sc2c1	4
O=C(Cn1cnc2ccccc2c1=O)N1CCN(Cc2ccc(F)cc2)CC1	-1
CC(C)C[C@@H](CNCC(=O)[C@H](C)NC(=O)c1[nH]cnc1C(=O)N[C@@H](C)CN)NC(=O)c1nc[nH]c1C(=O)N[C@@H](Cc1ccccc1)C(=O)O	11*	TbREL1 confirm=6
Fc1ccc(-c2csc(N3CCOCC3)n2)cc1	-3
O=C(CCN1CCOCC1)N/N=C/c1cc(Br)cc(Br)c1O	3
Cc1ccc(C(=O)N/C(=C\c2ccc(-c3cccc([N+](=O)[O-])c3)o2)C(=O)NC(C)(C)C)cc1	-2
Cc1cc(C)cc(NC(=O)OC2CC3CC2[C@H]2CCCCN2[C@H]3C)c1 (some centres not stated)	-2
Cc1ccc(C)c(OCCCNCc2ccccc2)c1	10
CC(C)c1ccc(NC(=O)NCc2ccc3c(c2)OCO3)cc1	1
COc1ccc(NC(=O)N2CCC(N(C)CCC(C)C)CC2)cc1OC	0
COC(=O)[C@@H](N[C@H](/C=C/c1ccccc1)[C@@H](O)Cc1ccccc1)c1ccccc1	-5
Cc1ccc2nc(N(CCCN(C)C)C(=O)c3ccc4c(c3)CCCC4)sc2c1	2
C/C(CC(=O)Nc1ccccn1)=N\NC(=O)c1ccc2ccccc2c1	0

Screening data (PubChem BioAssay)
